# From the supplement of paper PMC12282887
# ± gives the standard deviation of the averaged measurements.
# What was measured:
# Assay in all cases: promoter activity interaction Z-score (Lux/OD deviation from empty-vector control); higher = stronger promoter induction by the compound
# [1] = tested on: E. coli BW25113 acrABp lux reporter
# Method in brief: (§1)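 E. coli BW25113, as wild type or one of three single-gene deletion strains, carried low-copy luxCDABE promoter reporters and grew in 40 µl LB Lennox in 384-well plates at 37°C, with OD600 and luminescence read every 30 min for 12 h. Each compound was run at four 1:2 dilutions in biological duplicates, integration spanned 0–8 h for wild type and 1–9 h for deletion strains, and wells under 10% of the median growth value were dropped. The score is the Z-transformed residual of growth-normalised luminescence fitted against a control.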
# [2] = tested on: E. coli BW25113 micFp lux reporter
# Method in brief: as §1
# [3] = tested on: E. coli BW25113 ompFp lux reporter
# Method in brief: as §1
# [4] = tested on: E. coli BW25113 robp lux reporter
# Method in brief: as §1
# [5] = tested on: E. coli BW25113 soxSp lux reporter
# Method in brief: as §1
# [6] = tested on: E. coli BW25113 tolCp lux reporter
# Method in brief: as §1
# [7] = 21.6 µg/ml, genetic background: wild type
# [8] = 21.6 µg/ml, genetic background: ΔmarA
# [9] = 21.6 µg/ml, genetic background: Δrob
# [10] = 21.6 µg/ml, genetic background: ΔsoxS
# [11] = 43.2 µg/ml, genetic background: wild type
# [12] = 43.2 µg/ml, genetic background: ΔmarA
# [13] = 43.2 µg/ml, genetic background: Δrob
# [14] = 43.2 µg/ml, genetic background: ΔsoxS
# [15] = 86.4 µg/ml, genetic background: wild type
# [16] = 86.4 µg/ml, genetic background: ΔmarA
# [17] = 86.4 µg/ml, genetic background: Δrob
# [18] = 86.4 µg/ml, genetic background: ΔsoxS
# [19] = 172.7 µg/ml, genetic background: wild type
# [20] = 172.7 µg/ml, genetic background: ΔmarA
# [21] = 172.7 µg/ml, genetic background: Δrob
# [22] = 172.7 µg/ml, genetic background: ΔsoxS
compound,measurement,setting,value
COc1ccc2[nH]c([S+]([O-])Cc3ncc(C)c(OC)c3C)nc2c1 (stereo unspecified) [Omeprazole],promoter activity interaction Z-score,[1]; [7],-0.337 ± 0.014
same,promoter activity interaction Z-score,[1]; [8],0.346 ± 0.48
same,promoter activity interaction Z-score,[1]; [9],-0.0504 ± 0.066
same,promoter activity interaction Z-score,[1]; [10],-0.13 ± 0.54
same,promoter activity interaction Z-score,[1]; [11],-0.353 ± 0.082
same,promoter activity interaction Z-score,[1]; [12],-0.358 ± 0.072
same,promoter activity interaction Z-score,[1]; [13],-0.105 ± 0.12
same,promoter activity interaction Z-score,[1]; [14],-0.0181 ± 0.095
same,promoter activity interaction Z-score,[1]; [15],-0.362 ± 0.37
same,promoter activity interaction Z-score,[1]; [16],-0.395 ± 0.11
same,promoter activity interaction Z-score,[1]; [17],-0.192 ± 0.19
same,promoter activity interaction Z-score,[1]; [18],-0.303 ± 0.19
same,promoter activity interaction Z-score,[1]; [19],-0.479 ± 0.43
same,promoter activity interaction Z-score,[1]; [20],-0.193 ± 0.65
same,promoter activity interaction Z-score,[1]; [21],-0.199 ± 0.17
same,promoter activity interaction Z-score,[1]; [22],-0.532 ± 0.35
same,promoter activity interaction Z-score,[2]; [7],-0.467 ± 0.1
same,promoter activity interaction Z-score,[2]; [8],-0.0778 ± 0.095
same,promoter activity interaction Z-score,[2]; [9],-0.00843 ± 0.2
same,promoter activity interaction Z-score,[2]; [10],-0.201 ± 0.026
same,promoter activity interaction Z-score,[2]; [11],-0.228 ± 0.15
same,promoter activity interaction Z-score,[2]; [12],-0.00184 ± 0.029
same,promoter activity interaction Z-score,[2]; [13],0.0425 ± 0.23
same,promoter activity interaction Z-score,[2]; [14],-0.0104 ± 0.033
same,promoter activity interaction Z-score,[2]; [15],-0.311 ± 0.11
same,promoter activity interaction Z-score,[2]; [16],0.141 ± 0.0042
same,promoter activity interaction Z-score,[2]; [17],0.11 ± 0.088
same,promoter activity interaction Z-score,[2]; [18],0.0651 ± 0.15
same,promoter activity interaction Z-score,[2]; [19],-0.637 ± 0.076
same,promoter activity interaction Z-score,[2]; [20],0.0179 ± 0.059
same,promoter activity interaction Z-score,[2]; [21],-0.0934 ± 0.045
same,promoter activity interaction Z-score,[2]; [22],-0.467 ± 0.12
same,promoter activity interaction Z-score,[3]; [7],-0.482 ± 0.29
same,promoter activity interaction Z-score,[3]; [8],-0.539 ± 0.12
same,promoter activity interaction Z-score,[3]; [9],-0.476 ± 0.1
same,promoter activity interaction Z-score,[3]; [10],-0.299 ± 0.19
same,promoter activity interaction Z-score,[3]; [11],-0.42 ± 0.17
same,promoter activity interaction Z-score,[3]; [12],-0.516 ± 0.55
same,promoter activity interaction Z-score,[3]; [13],-0.244 ± 0.2
same,promoter activity interaction Z-score,[3]; [14],-0.555 ± 0.25
same,promoter activity interaction Z-score,[3]; [15],-1.02 ± 0.014
same,promoter activity interaction Z-score,[3]; [16],-0.56 ± 0.35
same,promoter activity interaction Z-score,[3]; [17],-0.352 ± 0.17
same,promoter activity interaction Z-score,[3]; [18],-0.773 ± 0.19
same,promoter activity interaction Z-score,[3]; [19],-0.996 ± 0.11
same,promoter activity interaction Z-score,[3]; [20],-0.786 ± 0.12
same,promoter activity interaction Z-score,[3]; [21],-1.14 ± 0.44
same,promoter activity interaction Z-score,[3]; [22],-1.41 ± 0.14
same,promoter activity interaction Z-score,[4]; [7],-0.44 ± 0.32
same,promoter activity interaction Z-score,[4]; [8],-0.171 ± 0.43
same,promoter activity interaction Z-score,[4]; [9],-0.295 ± 0.01
same,promoter activity interaction Z-score,[4]; [10],0.394 ± 0.34
same,promoter activity interaction Z-score,[4]; [11],0.141 ± 0.33
same,promoter activity interaction Z-score,[4]; [12],0.325 ± 0.23
same,promoter activity interaction Z-score,[4]; [13],-0.173 ± 0.37
same,promoter activity interaction Z-score,[4]; [14],0.145 ± 0.46
same,promoter activity interaction Z-score,[4]; [15],-0.722 ± 0.046
same,promoter activity interaction Z-score,[4]; [16],0.298 ± 0.23
same,promoter activity interaction Z-score,[4]; [17],-0.445 ± 0.32
same,promoter activity interaction Z-score,[4]; [18],-0.519 ± 0.64
same,promoter activity interaction Z-score,[4]; [19],-0.656 ± 0.28
same,promoter activity interaction Z-score,[4]; [20],-0.167 ± 0.31
same,promoter activity interaction Z-score,[4]; [21],-0.507 ± 0.035
same,promoter activity interaction Z-score,[4]; [22],-0.379 ± 0.46
same,promoter activity interaction Z-score,[5]; [7],-0.231 ± 0.11
same,promoter activity interaction Z-score,[5]; [8],-0.202 ± 0.05
same,promoter activity interaction Z-score,[5]; [9],-0.257 ± 0.062
same,promoter activity interaction Z-score,[5]; [10],-0.178 ± 0.32
same,promoter activity interaction Z-score,[5]; [11],-0.256 ± 0.0098
same,promoter activity interaction Z-score,[5]; [12],-0.206 ± 0.022
same,promoter activity interaction Z-score,[5]; [13],-0.175 ± 0.12
same,promoter activity interaction Z-score,[5]; [14],-0.281 ± 0.054
same,promoter activity interaction Z-score,[5]; [15],-0.301 ± 0.081
same,promoter activity interaction Z-score,[5]; [16],-0.305 ± 0.1
same,promoter activity interaction Z-score,[5]; [17],-0.0539 ± 0.1
same,promoter activity interaction Z-score,[5]; [18],-0.344 ± 0.12
same,promoter activity interaction Z-score,[5]; [19],-0.333 ± 0.024
same,promoter activity interaction Z-score,[5]; [20],-0.374 ± 0.013
same,promoter activity interaction Z-score,[5]; [21],-0.226 ± 0.14
same,promoter activity interaction Z-score,[5]; [22],-0.806 ± 0.14
same,promoter activity interaction Z-score,[6]; [7],-0.0562 ± 0.63
same,promoter activity interaction Z-score,[6]; [8],-0.81 ± 0.13
same,promoter activity interaction Z-score,[6]; [9],-0.978 ± 0.82
same,promoter activity interaction Z-score,[6]; [10],-0.661 ± 0.85
same,promoter activity interaction Z-score,[6]; [11],0.122 ± 0.9
same,promoter activity interaction Z-score,[6]; [12],-0.409 ± 0.93
same,promoter activity interaction Z-score,[6]; [13],-0.642 ± 0.94
same,promoter activity interaction Z-score,[6]; [14],0.332 ± 0.16
same,promoter activity interaction Z-score,[6]; [15],-0.33 ± 0.54
same,promoter activity interaction Z-score,[6]; [16],0.11 ± 0.23
same,promoter activity interaction Z-score,[6]; [17],0.71 ± 0.025
same,promoter activity interaction Z-score,[6]; [18],0.0744 ± 0.91
same,promoter activity interaction Z-score,[6]; [19],0.169 ± 0.58
same,promoter activity interaction Z-score,[6]; [20],-0.0827 ± 1.5
same,promoter activity interaction Z-score,[6]; [21],0.0999 ± 0.066
same,promoter activity interaction Z-score,[6]; [22],-0.969 ± 0.63
